Laboratory results taken from PubChem BioAssay (Tox21).
Results filed as inconclusive are left out. Where a call stands in place of a potency, no number is given. The source made the active and inactive calls. The call rests on the fitted dose curve; in most records, active means well fitted activation curve with a large enough effect in the signal ratio in the repeat runs (not every such curve was filed as active); inconclusive means weak or mixed curves; inactive means flat fitted curve, though single readings scatter; the % refers to the signal ratio.

Assay: qHTS assay to identify small molecule agonists of the TGF-beta/Smad signaling pathway (AID 1346859)
Conditions: SBE-bla HEK293T, TGF-beta/Smad beta-lactamase reporter, 5 h; series mostly up to 76.8 µM
Excerpt: U.S. Tox21 Program National Center for Advancing Translational Sciences [NCATS] NIH Chemical Genomics Center [NCGC] U.S. Environmental Protection Agency [EPA] National Institutes of Environmental Health Sciences [NIEHS] National Toxicology Program [NTP] U.S. Food and Drug Administration [FDA] Tox21 Assay Overview: Transforming growth factor beta (TGF-beta) superfamily consists of a large number of structurally related dimeric proteins that act as hormones or local mediators in regulating a wide range of biological functions. This superfamily includes TGF-betas themselves, the bone morphogenetic proteins (BMPs) and the activins. These ligands induce oligomerization of serine/threonine receptor kinases and phosphorylate the cytoplasmic signaling molecules of Smad protein family. CellSensor SBE-bla HEK 293T cell line (Life Technologies, Carlsbad, CA), responsive to TGF-beta was used to screen Tox21 10K compound library for identification of agonists/antagonists of the Smad signaling pathway. This cell line contains a beta-lactamase reporter gene under control of the Smad binding element (SBE) stably integrated into HEK 293T cells.
Tox21 Assay Protocol Summary: SBE-bla HEK 293T cells were dispensed at 4,000/well in 6 uL of assay medium into black wall/clear-bottom 1536-well plates using a Multidrop Combi (ThermoFisher Scientific, Waltham, MA) dispenser. After the assay plates were incubated at 37 C and 5% CO2 for an overnight, 23 nL of compounds dissolved in DMSO, positive controls or DMSO only was transferred to the assay plate by a Pintool station (Kalypsys, San Diego, CA). The assay plates were incubated at 37 C and 5% CO2 for 5 hr. One uL of LiveBLAzer B/G FRET substrate (Life Technologies) was added using a Flying Reagent Dispenser (Aurora Discovery, San Diego, CA) and the plates were incubated at room temperature for 2 hr. Fluorescence intensity (405 nm excitation, 460 nm and 530 nm emissions) was measured using an Envision plate reader (PerkinElmer, Shelton, CT).

SMILES | Potency
CC(=O)OC(C)(C)C1CC=C(C)CC1 (stereo not given) | inactive
CC(=O)OCc1ccc2c(c1)OCO2 | inactive
CC1=CC(=O)CC(C)(C)C1 | inactive
NCCNCCNCCN | inactive
COc1c(Cl)ccc(Cl)c1C(=O)O | inactive
NC(=O)NC(N)=O | inactive
CC(C=O)Cc1ccc(C(C)(C)C)cc1 (stereo not given) | inactive
COCN(COC)c1nc(N(COC)COC)nc(N(COC)COC)n1 | inactive
CCCCCCCC(=O)O | inactive
CO[Si](CCCNCCN)(OC)OC | inactive
CCN(CC)CCNC(=O)c1ccc(N)cc1 | inactive
CCCCCC(C)=O | inactive
CC(COCC(C)OC(=O)c1ccccc1)OC(=O)c1ccccc1 (stereo not given) | inactive
C=CC(=O)NCOCCCC | inactive
CCCN(CCC)C(=O)SCC | inactive
CN1Cc2c(N)cccc2C(c2ccccc2)C1 (stereo not given) | inactive
CN=C(NC#N)NCCSCc1nc[nH]c1C | inactive
C=C(CC(=O)O)C(=O)O | inactive
COC(=O)CCCCC(=O)OC | inactive
O=C(O)C1=NN(c2ccc(S(=O)(=O)O)cc2)C(=O)C1 | inactive

SMILES | Potency
O=C1O[C@H]([C@H](O)CO)C(O)=C1O | inactive
OCC(CO)(CO)CO | inactive
Cc1cc(C)cc(O)c1 | inactive
Cc1ccccc1C=O | inactive
CCCCCCCCCCCCCC(=O)O | inactive
CCOC(=O)c1ccc(O)cc1 | inactive
OCC(O)CS (stereo not given) | inactive
NC1CCCCC1N (stereo not given) | inactive
CN1CCCC1=O | inactive
Cc1cc(C)c(O)c(C)c1 | inactive
C1CCCNCC1 | inactive
O=C1C(N(CO)C(=O)NCO)N(CO)C(=O)N1CO (stereo not given) | inactive
COc1c2ccoc2cc2oc(=O)ccc12 | inactive
CCCCCCCCC(=O)O | inactive
Cc1ccncc1 | inactive
O=C1CCCCCCCCCCC1 | inactive
O=C(O)Cc1c[nH]c2ccccc12 | inactive
Cc1ccc([N+](=O)[O-])cc1N | inactive
CS(=O)(=O)c1ccc(Cl)cc1 | inactive
CCCCCCCCO | inactive
